Test results reported in PubChem BioAssay (Tox21).
Several values for one entry are separate records, joined by “and”; a condition that tells them apart may be missing. Identical values can stand only once. Results filed as inconclusive are left out. Entries that show only a call come without a potency. A structure can be active in one record and inactive in another. Activity calls are given as the source filed them. Unless noted, calls follow the shape of the dose curve; as a rule, active = well fitted curve in the direction sought with a large enough effect in the repeat runs; inconclusive = weak or mixed curves; inactive = no such curve, though single readings can be large; an effect the other way counts as inactive or inconclusive.

Columns and labels:
[1] = target: Progesterone receptor (Homo sapiens) (UniProt P06401); experiment: qHTS assay to identify small molecule agonists of the progesterone receptor (PR) signaling pathway (AID 1346784; calls by dose curve; also: nearly all actives have a fitted effect of over 30% in size)
Progesterone receptor (Homo sapiens), sequence (P06401 whole entry, looked up): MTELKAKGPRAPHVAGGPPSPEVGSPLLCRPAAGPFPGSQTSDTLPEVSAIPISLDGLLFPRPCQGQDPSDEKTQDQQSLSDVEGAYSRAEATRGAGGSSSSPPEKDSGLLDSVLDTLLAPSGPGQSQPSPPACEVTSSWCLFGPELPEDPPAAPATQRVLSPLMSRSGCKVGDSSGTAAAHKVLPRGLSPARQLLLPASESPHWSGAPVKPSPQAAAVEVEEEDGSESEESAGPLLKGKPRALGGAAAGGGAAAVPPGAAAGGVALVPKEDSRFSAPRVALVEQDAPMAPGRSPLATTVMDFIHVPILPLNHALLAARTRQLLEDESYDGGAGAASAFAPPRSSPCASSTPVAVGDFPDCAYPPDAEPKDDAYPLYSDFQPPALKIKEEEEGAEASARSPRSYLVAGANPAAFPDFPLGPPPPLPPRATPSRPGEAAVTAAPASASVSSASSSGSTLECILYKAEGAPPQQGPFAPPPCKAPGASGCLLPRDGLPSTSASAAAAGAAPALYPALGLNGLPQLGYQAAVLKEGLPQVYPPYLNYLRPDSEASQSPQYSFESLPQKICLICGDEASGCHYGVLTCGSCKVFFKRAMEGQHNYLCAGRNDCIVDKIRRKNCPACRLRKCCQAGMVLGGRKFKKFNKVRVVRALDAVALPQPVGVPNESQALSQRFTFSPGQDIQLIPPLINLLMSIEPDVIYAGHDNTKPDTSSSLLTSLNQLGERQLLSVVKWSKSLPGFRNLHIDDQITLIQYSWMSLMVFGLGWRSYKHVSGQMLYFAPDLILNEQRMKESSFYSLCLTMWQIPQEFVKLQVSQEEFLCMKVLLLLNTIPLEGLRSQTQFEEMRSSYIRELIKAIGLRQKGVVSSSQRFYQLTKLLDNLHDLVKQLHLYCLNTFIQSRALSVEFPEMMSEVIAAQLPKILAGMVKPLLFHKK
Method in brief: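 Reporter assay, GripTite PR-UAS-bla HEK 293T cells: 16 hr exposure to DMSO-dissolved compounds at 37C, 5% CO2, in steroid-depleted (2% charcoal-stripped FBS) medium; beta-lactamase measured by FRET fluorescence.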

[2] = qHTS assay to identify small molecule antagonists of the progesterone receptor (PR) signaling pathway - cell viability counter screen (AID 1346798); also: potency is read from the fitted curve at half-maximal effect; nearly all actives have a fitted effect of over 50% in size
Method in brief: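 In the same plates used for the beta-lactamase readout, cell viability of compound- and R5020-treated PR-UAS-bla HEK293T cells (16 hr, 37C) was assessed by CellTiter-Glo luminescence.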

[3] = qHTS assay to identify small molecule agonists of the progesterone receptor (PR) signaling pathway - cell viability counter screen (AID 1346799; calls by dose curve; also: nearly all actives have a fitted effect of over 45% in size; also: potency is read from the fitted curve at half-maximal effect)
Method in brief: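 Multiplexed viability read: CellTiter-Glo luminescence, 30 min RT, following LiveBLAzer FRET measurement on PR-UAS-bla HEK293T cells exposed to compounds 16 hr.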

[4] = qHTS assay to identify small molecule antagonists of the TGF-beta/Smad signaling pathway - cell viability counter screen (AID 1346824); also: nearly all actives have a fitted effect of over 50% in size; also: potency is read from the fitted curve at half-maximal effect
Method in brief: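 SBE-bla HEK 293T cells, incubated overnight, then compound plus 0.25 ng/mL TGF-beta1 (stock added) for 5 hr at 37 C. Viability was read in the same wells by CellTiter-Glo luminescence after 30 min at room temperature.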

[5] = qHTS assay to identify small molecule agonists of the TGF-beta/Smad signaling pathway - cell viability counter screen (AID 1346829); also: nearly all actives have a fitted effect of over 45% in size; also: potency is read from the fitted curve at half-maximal effect
Method in brief: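 Compound-treated SBE-bla HEK 293T cells (5 hr, 37 C) were assessed for viability with CellTiter-Glo in parallel with the reporter read.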

[6] = qHTS assay to identify small molecule agonists of the TGF-beta/Smad signaling pathway (AID 1346859; active = well fitted activation curve with a large enough effect in the signal ratio in the repeat runs, not every such curve was filed as active; the % refers to the signal ratio; also: series mostly up to about 77 µM)
Method in brief: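 Screening used HEK 293T SBE-bla cells at 4,000/well. Test agents: 5 hr, 37 C. Detection: FRET substrate, 2 hr RT, then excitation 405 nm with emissions at 460 and 530 nm.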

[7] = target: Progesterone receptor (Homo sapiens) (UniProt P06401); experiment: qHTS assay to identify small molecule antagonists of the progesterone receptor (PR) signaling pathway (AID 1346795; active = well fitted inhibition curve with a large enough effect in the signal ratio in the repeat runs, not every such curve was filed as active; the % refers to the signal ratio; also: potency is read from the fitted curve at half-maximal effect)
Method in brief: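 Stimulus R5020 at 1 nM final; cells HEK293T PR-UAS-bla; medium with 2% charcoal-stripped FBS; compound exposure 16 hr at 37C, 5% CO2; detection by FRET beta-lactamase substrate, 2 hr, room temperature.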

[8] = target: Thyrotropin-releasing hormone receptor (Homo sapiens) (UniProt P34981); experiment: qHTS assay to identify small molecule agonists of the thyrotropin-releasing hormone receptor (TRHR) signaling pathway (AID 1346891; calls by dose curve; also: series mostly up to about 58 µM)
Thyrotropin-releasing hormone receptor (Homo sapiens), sequence (P34981 whole entry, looked up): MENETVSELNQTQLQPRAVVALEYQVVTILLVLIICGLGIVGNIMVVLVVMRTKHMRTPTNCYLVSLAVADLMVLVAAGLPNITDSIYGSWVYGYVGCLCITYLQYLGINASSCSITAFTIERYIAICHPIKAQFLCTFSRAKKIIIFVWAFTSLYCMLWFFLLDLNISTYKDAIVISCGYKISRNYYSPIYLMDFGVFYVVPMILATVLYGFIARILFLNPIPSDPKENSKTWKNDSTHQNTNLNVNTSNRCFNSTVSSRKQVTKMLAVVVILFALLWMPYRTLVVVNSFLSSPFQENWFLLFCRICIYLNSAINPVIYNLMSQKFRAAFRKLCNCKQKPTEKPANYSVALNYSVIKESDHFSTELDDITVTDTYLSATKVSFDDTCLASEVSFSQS
Method in brief: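 Readout was intracellular calcium fluorescence in TRHR-Hek293 cells. Cells were incubated 18 h, dye-loaded 2 h at 37 °C, and treated with compound in agonist mode.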

[9] = target: Thyrotropin-releasing hormone receptor (Homo sapiens) (UniProt P34981); experiment: qHTS assay to identify small molecule antagonists of the thyrotropin-releasing hormone receptor (TRHR) signaling pathway (AID 1346877; active = well fitted inhibition curve with a large enough effect in the repeat runs, not every such curve was filed as active; also: series mostly up to about 51 µM)
Method in brief: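 Calcium signal in dye-loaded TRHR/HEK293 cells; compounds added 5 min before TRH (1 nM final); fluorescence monitored 3 min at 1 s steps.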

| Structure (SMILES) | Potency [1] | Potency [2] | Potency [3] | Potency [4] | Potency [5] | Potency [6] | Potency [7] | outcome [8] | Potency [9] |
| --- | --- | --- | --- | --- | --- | --- | --- | --- | --- |
| CCOP(=S)(OCC)SCSC(C)(C)C | inactive | 48.6 µM (active) | inactive | inactive | inactive | inactive |  |  |  |
| O=C1C(Cl)=C(Cl)C(=O)c2ccccc21 | inactive | 61.3 µM (active) and 61.1 µM (active) | 61.1 µM (active) | 49.1 µM (active) and 49 µM (active) | 49.1 µM (active) and 43.6 µM (active) |  | 48.6 µM (active) | inactive |  |
| N#Cc1nn(-c2c(Cl)cc(C(F)(F)F)cc2Cl)c(N)c1S(=O)C(F)(F)F (stereo not drawn) | inactive |  | inactive | inactive | inactive | inactive |  | inactive | inactive |
| COP(=S)(OC)Oc1ccc(Sc2ccc(OP(=S)(OC)OC)cc2)cc1 | inactive |  | inactive | inactive | inactive | inactive | 54.5 µM (active) and inactive | inactive | inactive |
